The panel holds about 79,000 compounds, 15% with a hit somewhere; the sample as a whole holds those more often. Unmarked numbers belong to inactive results. Active and inactive are the calls of the source. No stated cut-off is given here; in the data, active means growth inhibition above about 70%; inactive means the rest.
Assays:
[1] = NCI Yeast Anticancer Drug Screen. Data for the rad50 strain (AID 155);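 further: 0% = growth of vehicle-only cultures of the same strain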; settings: S. cerevisiae rad50 strain growth inhibition; at 50.0 µM; hits give high values
Outline: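 Yeast carrying a defined DNA repair defect were exposed to test compounds, and growth was compared with vehicle-treated controls to give percent inhibition.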

[2] = NCI Yeast Anticancer Drug Screen. Data for the mec2-1 strain (AID 157); settings: S. cerevisiae mec2-1 strain, at 50.0 µM, hits give high values
Outline: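 Readout is yeast growth inhibition, normalised to vehicle-treated controls, in the mec2-1 strain exposed to compound.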

[3] = NCI Yeast Anticancer Drug Screen. Data for the sgs1 mgt1 strain (AID 161);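 further: 0% = growth of cultures given vehicle only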; settings: S. cerevisiae sgs1 mgt1 strain, at 50.0 µM, hits give high values
Outline: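 Compounds are added to genetically altered yeast, and growth is compared with cultures given vehicle alone to give percent inhibition.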

[4] = NCI Yeast Anticancer Drug Screen. Data for the cln2 rad14 strain (AID 165);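 further: 0% = growth equal to vehicle treated cultures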; settings: S. cerevisiae cln2 rad14 strain, at 50.0 µM, hits give high values
Outline: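 Relative to vehicle controls, growth inhibition of compound-treated cln2 rad14 yeast was recorded.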

[5] = NCI Yeast Anticancer Drug Screen. Data for the bub3 strain (AID 167); settings: S. cerevisiae bub3 mutant strain, at 50.0 µM, hits give high values
Outline: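 Compounds were applied to a genetically altered yeast strain carrying a cell-cycle control defect. Growth inhibition was scored against vehicle-treated controls.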

[6] = NCI Yeast Anticancer Drug Screen. Data for the mlh1 rad18 strain (AID 175); settings: S. cerevisiae mlh1 rad18 strain growth inhibition; at 50.0 µM; hits give high values
Outline: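 Test agents were incubated with a yeast strain of defined genotype (DNA damage repair defect). Inhibition of growth was derived by comparison with vehicle-exposed cultures.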

SMILES | growth inhibition [1] | growth inhibition [2] | growth inhibition [3] | growth inhibition [4] | growth inhibition [5] | growth inhibition [6]
OC(C1CCCCC1)(C1CCC2(CCCCC2)CC1)C1CCCC2CCCCC21 (stereo unspecified) | 29.9% | 5% | 30.9% | 21.5% | 1.35% | 20.1%
CC(C)Nc1nc(N)nc2nc(-c3ccc(Cl)cc3)c(-c3ccc(Cl)cc3)nc12 | -8.7% | -2.5% | -6.85% | -17.4% | 8% | 8%
CCOC(=O)c1ccc(NC(=O)Nc2cc(Cl)c(OC)cc2OC)cc1 | 75% (active) | 90.7% (active) | 94% (active) | 91.8% (active) | 76.1% (active) | 85.8% (active)
CC(=O)Oc1ccc(OC(C)=O)c2cc3ccccc3cc12 | -28.1% | -29.1% | -32.9% | -6.6% | -12.8% | -19.8%
CC(=O)OCCCC(CCCOC(C)=O)OC(C)=O | -7.7% | -6.85% | 12.2% | -12.8% | 5.25% | 29.2%
CN(C)c1nc(=O)c2ccccc2o1 | -41% | -14.1% | -28.4% | -36.5% | -7.75% | -5.05%
CC(=O)CC(=O)Nc1ccc(C(=O)c2ccccc2)cc1 | 8.35% | -41.3% | -13% | 1.5% | 4.5% | -22.2%
NC(CCC(=O)NC1(C(=O)O)C2CC3CC(C2)CC1C3)C(=O)O (stereo unspecified) | 6% | -0.1% | -5% | -18% | -4.4% | 4.85%
Cn1c(=O)oc2cc(C(O)CN3CCN(Cc4ccccn4)CC3)c(Cl)cc21 (stereo unspecified) | -19.6% | 3.9% | -4.5% | 2.45% | 6.25% | 11.4%
O=C1NC(=O)c2ccc(S)c3cccc1c23 | 0.5% | 0% | -2.35% | -41.1% | 3.35% | -8.05%
N#CC1C(=O)NC(=O)C(C#N)C12CCCC2 (stereo unspecified) | -3.65% | -9.2% | 5.25% | -22.2% | 10.9% | 10.7%
CCCCCNc1ncnc2c1cnn2C | 7.6% | 0.6% | -1.35% | -12.4% | 22.6% | -0.4%
O=C(N/N=C/c1ccc(O)cc1)C1CCCO1 (stereo unspecified) | 2.9% | 26.5% | -1.35% | -64.2% | 2.95% | -9.45%
Cc1cc2nn(C3CCCCO3)nc2cc1C (stereo unspecified) | 1.75% | -20.4% | -21.6% | -25.4% | 8.05% | -46.8%
CCOCN1COCN(C)C1=O | 8.1% | -6.55% | -6.45% | 13.3% | 20.1% | 3.95%
COc1ccc(NC(C)=O)cc1[N+](=O)[O-] | -4.6% | -7.7% | -1.7% | -13.3% | -18.3% | 6.15%
Cc1ccc(F)c([N+](=O)[O-])c1 | -3.55% | 7.1% | -10.5% | 0% | -9.65% | -6.5%
OCC(OC/C=C/CCl)c1ccc(Cl)cc1 (stereo unspecified) | -6.75% | 8.7% | 0.2% | -0.15% | -9.5% | -15.9%
CN(Cc1ccccc1)c1ccc(C(=O)O)cc1 | -2.65% | 2.3% | -5.55% | -19% | -23.6% | 7%
CC1=NN(C(=O)c2ccncc2)C(=O)C1N=Nc1ccc(F)cc1 (stereo unspecified) | -4.65% | -10.2% | -7.65% | -5.2% | -7.15% | -4.9%
COc1ccc(/C=N/N2CCN(/N=C/c3ccc(OC)cc3)CC2)cc1 | 9.85% | 9.7% | 9.2% | -6.1% | 5.1% | -5.35%

SMILES | growth inhibition [1] | growth inhibition [2] | growth inhibition [3] | growth inhibition [4] | growth inhibition [5] | growth inhibition [6]
Cc1cc(-c2ccccc2N)nc2ccccc12 | 47.5% | 2.35% | 30.4% | 31.3% | 15.9% | 26.6%
COc1ccc2ccccc2c1C1OC(=O)c2ccccc21 (stereo unspecified) | 37.8% | 24.6% | 51.7% | 33.4% | 25.2% | 52.5%
COC(=O)C1CCCC2(C1)OCCO2 (stereo unspecified) | 15.2% | 5% | -23.1% | -10.2% | -32.7% | -2.75%
CCCC(=O)NC(Nc1cc(C)ccn1)(C(=O)OCC)C(F)(F)F (stereo unspecified) | -4.85% | 8.5% | 9.1% | 7.4% | 15.8% | -31.9%
CCOC(=O)C(=Cn1ccc(=O)[nH]c1=S)C(=O)OCC | -4.6% | -31.1% | -23.9% | 9.35% | -11.6% | -10.3%
COC(=O)c1nc(N)nc(C(=O)OC)c1C(=O)c1c(C)[nH]c2ccccc12 | -9.85% | -20% | -36.9% | -30.1% | -28.4% | -25.6%
Cc1ccc(S(=O)(=O)N2C(=N)C(=S)N(C)C2=O)cc1 | -42.9% | -10.3% | -15.4% | -30.4% | -15.8% | 12.4%
O=C1CCC2CCC(=O)N12 | 1.25% | -2.2% | -10.3% | 2.1% | -11.2% | 5.65%
C=CCCCCCCCC(O)C1C[C@H](O)C(CCCCC)O1 (stereo partly specified) | -0.8% | -16.9% | 9.25% | 1.15% | -17.2% | -5%
CCC(CO)NC(=O)c1cccnc1 (stereo unspecified) | -13.5% | -8.3% | -2.85% | -19% | -7.6% | 2.25%
CC(=O)OC(c1ccccc1)C1(c2ccccc2)OCCO1 (stereo unspecified) | -9.2% | 7.5% | 5.75% | -33% | 1.4% | 17.1%
C1CCCN(/N=N/N2CCCCCC2)CC1 | -1.5% | 0.4% | -1.7% | -19.1% | 10.8% | 6.65%
Nc1c(N=Nc2ccc(-c3ccc(N=Nc4ccc(O)c(C(=O)O)c4)cc3)cc2)cc(S(=O)(=O)O)c2ccccc12 | 91.5% (active) | 96.6% (active) | 94.9% (active) | 93.3% (active) | 91% (active) | 93.1% (active)
COc1ccc(Cc2cc3c(cc2OCC(=O)N2CCOCC2)OCO3)cc1 | -3.25% | -9.5% | -4.25% | -37.7% | 20.4% | -3.3%
COC(=O)C1=CC2C(C1)C1CC2C(OC(C)=O)C1N(C)C (stereo unspecified) | 15.8% | 6% | -0.55% | -31.8% | 6.35% | 17.4%
O=C(O)CCN1CCCS(=O)(=O)C1=O | 11.8% | 8% | -0.35% | 9% | -0.85% | -5.3%
COc1ccc(/C=C2\N=C(N3CCOCC3)NC2=O)cc1 | -4.15% | 7.25% | 10.4% | -13.8% | -3.4% | -43.8%
COC(C(N)=O)c1ccccc1 (stereo unspecified) | -9.8% | -11.3% | -16.4% | -8% | 8.7% | -3.45%
O=C(c1ccccc1Cl)N1CCN(c2ccccc2)CC1 | 12.9% | -3.4% | 0% | -28.5% | 9.55% | -6.85%
CCOC(=O)C(CCCOC1CCCCO1)(C(=O)CC)c1ccccc1 (stereo unspecified) (tested in a mixture with another compound) | 25.4% | -7.05% | -6.25% | 2.3% | 1.9% | -3.05%

Reference: PubChem BioAssay (NCI)
